# Measured values taken from the antibiotic and cytotoxicity screens of Wong et al. (2023).
# Out of some 39,000 compounds screened, about 3,300 (8.5%) were called active. This excerpt belongs to a sample that is enriched for actives.
# System: HepG2
# Assay: cytotoxicity call (relative viability < 0.9)
# Details: 10 µM
row,Compound,cytotoxicity call
1,CC(C)(C)[C@]1(O)C[C@@H]2OC(=O)C[C@]23C(=O)O[C@@H]2OC(=O)[C@H](O)[C@]231,inactive
2,CC[C@H]1/C=C/C=C/C[C@@H](C)[C@H](O)[C@@](C)(O)C(=O)[C@@H](C)[C@H](O)[C@@H](C)C(=O)[C@@H](C)[C@H](O)[C@@H](C)/C=C/C(=O)O[C@@H]2[C@H](C)[C@H](CC1)O[C@]1(CC[C@H](C)[C@H](C[C@@H](C)O)O1)[C@H]2C,inactive
3,CN(C)C(=O)[C@]1(Cc2ccccc2CN=[N+]=[N-])N=C(c2ccc(OCCCO)cc2)O[C@@H]1c1ccccc1N=[N+]=[N-],inactive
4,CN1CCCCC1c1ccc(-c2cccnc2)nc1.Cl (configuration not stated),inactive
5,COc1ccc2c(c1O)-c1c(OC)c(OC)cc3c1C(C2)N(C)CC3 (configuration not stated),inactive
6,CC(=O)[O][PbH2][O]C(C)=O,inactive
7,C=C1[C@@H](C)[C@H]2[C@H](Cc3ccccc3)NC(=O)[C@]23[C@H](OC(C)=O)/C=C/[C@](C)(O)C(=O)[C@@H](C)C/C=C/[C@H]3[C@@H]1O,active
8,CN(C)C(=O)C(CCN1CCC(O)(c2ccc(Cl)cc2)CC1)(c1ccccc1)c1ccccc1.Cl,active
9,C=C[C@H]1CN2CC[C@@H]1C[C@@H]2CO,inactive
10,O=C(O)[C@H]1N[C@H]2CC[C@@H]1C2,inactive
11,COC(=O)[C@H]1[C@H]2CO[C@@H]1CN2,inactive
12,O=[As]O[As]=O (configuration not stated),active
13,C[C@H]1O[C@H](C[N+](C)(C)C)C[C@@H]1O,inactive
14,CN1[C@@H]2CC[C@@H]1C[C@H](O)C2 (some centres not stated),inactive
15,COC(=O)C1(O)C[C@H]2CC[C@@H](C1)N2C (some centres not stated),inactive
16,O=C1NCc2cnnn2-c2ccccc21,inactive
17,CO[C@H]1[C@@H](O)C[C@@H](O[C@H]2[C@@H](O)C[C@@H](O[C@H]3[C@@H](O)C[C@@H](O[C@H]4CC[C@@]5(C)[C@@H](CC[C@H]6[C@@H]5C[C@@H](O)[C@@]5(C)[C@H](C7=CC(=O)OC7)CC[C@@]65O)C4)O[C@@H]3C)O[C@@H]2C)O[C@@H]1C,active
18,Cc1ccc(OC(=O)N(C)C[C@H]2OCc3ccccc3-c3c(n(C)c4ccccc34)C(=O)N([C@H](C)CO)C[C@H]2C)cc1,inactive
19,O=C(CN1CCOCC1)c1ccc(O)cc1O,inactive
20,CCN1C[C@]2(COC)CC[C@@H](OC)[C@@]34[C@@H]2[C@@H](OC)[C@@H]([C@@H]13)[C@]1(OC(C)=O)C[C@@H](OC)[C@@]2(O)C[C@H]4[C@@H]1[C@H]2OC(=O)c1ccc(OC)cc1,inactive
21,Cc1nccc2c1[nH]c1ccccc12 [listing 2 of 2 here],active
22,Cc1cccnc1N1CCNCC1,inactive
23,CCC(c1cccc(O)c1)C(C)CN(C)C.Cl (configuration not stated),inactive
24,CN(C)C(=O)CN1C[C@H]2CON[C@@H]2C1,inactive
25,O[C@@]12CCCC[C@@H]1CNCC2,inactive
26,Cc1nccc2c1[nH]c1cc(O)ccc12 [listing 2 of 2 here],active

row,Compound,cytotoxicity call
1,N#[N+]CC(=O)OC[C@H](N)C(=O)O,inactive
2,Nc1ccc([As](=O)(O)O)cc1,inactive
3,ClC(Cl)=C(c1ccc(Cl)cc1)c1ccc(Cl)cc1,inactive
4,COc1cc(OC)c(OC)cc1C=O,active
5,C[C@H]1CN([C@@H](C)CO)C(=O)c2c(c3ccccc3n2C)-c2ccccc2CO[C@@H]1CN(C)C(=O)Oc1ccccc1,inactive
6,Cc1nccc2c1[nH]c1ccccc12 [listing 1 of 2 here],inactive
7,CC(=O)N[C@H]1CCSC1=O,inactive
8,CC(CCc1ccccc1)NC(C)C(O)c1ccc(O)cc1.Cl (configuration not stated),inactive
9,O=[N+]([O-])c1cc([As](=O)(O)O)ccc1O,inactive
10,CN(C)[C@@H]1C(=O)[C@H](C(N)=O)C(=O)[C@@]2(O)C(=O)[C@@H]3C(=O)c4c(O)cccc4[C@@](C)(O)[C@H]3C[C@@H]12,inactive
11,CN1C2CCC1CC(OC(=O)C(CO)c1ccccc1)C2.O=S(=O)(O)O (configuration not stated),inactive
12,CC(C)c1ccc2c(c1)[C@H](O)[C@H](N)CCO2,inactive
13,Cc1nccc2c1[nH]c1cc(O)ccc12 [listing 1 of 2 here],inactive
14,COC(=O)[C@@H]1C(=O)NC[C@H]1C(C)C,inactive
15,O=C(O)Cc1cnc[nH]1,inactive
16,CN1C(=O)NC(=O)/C(=C\c2ccc(O)cc2)C1=O,inactive
17,C[C@@H]1CN([C@@H](C)CO)C(=O)CCCn2nncc2CO[C@@H]1CN(C)C(=O)Oc1ccc2ccccc2c1,inactive
18,CCN(CC)C1CCCCC1,inactive
19,CC(=O)Nc1ccc(Cl)cc1C,inactive
20,COC(=O)[C@@H]1[C@@H](CO)[C@@H]2Cn3c(cccc3=O)[C@H]1N2C(=O)C1CC1,inactive
21,CC(=O)OCC1=C(C(=O)O)N2C(=O)[C@@H](N)[C@H]2SC1,inactive
22,Cc1ccc(OC(=O)N(C)C[C@H]2OCc3ccccc3-c3c(n(C)c4ccccc34)C(=O)N([C@@H](C)CO)C[C@H]2C)cc1,inactive
23,CO[C@@H]1C=C[C@@H]2[C@H]1N2CCO (some centres not stated),inactive
24,CCCCOC(=O)C1=CC(=O)CC(C)(C)O1,active
25,CC[C@@H](C)NC=C1C(=O)NC(=O)NC1=O,inactive
26,O=C1[O][Pt]2([NH][C@@H]3CCCC[C@H]3[NH]2)[O]C1=O,inactive

row,Compound,cytotoxicity call
1,N[C@@H](Cn1oc(=O)[nH]c1=O)C(=O)O,inactive
2,CS(=O)(=O)N1CCO[C@]2(COCCN(Cc3ccncc3)C2)C1,inactive
3,CCC(=O)CCCCC[C@@H]1NC(=O)[C@H]2CCCCN2C(=O)[C@H]([C@H](C)CC)NC(=O)[C@H](Cc2cn(OC)c3ccccc23)NC1=O,active
4,COc1ccc(OC(=O)N(C)C[C@H]2OCc3ccccc3-c3c(n(C)c4ccccc34)C(=O)N([C@@H](C)CO)C[C@@H]2C)cc1,inactive
5,C1CO[C@H]2[C@@H](C1)CNC[C@H]2N1CCOCC1,inactive
6,O=C(NCc1ccccn1)[C@]12CNC[C@H]1COC2,inactive
7,COc1cccc(-c2ccc3c(CCN)c[nH]c3c2)c1,active
8,C[C@@H]1CN([C@@H](C)CO)C(=O)CCCn2cc(nn2)CO[C@H]1CN(C)C(=O)Oc1cccc2ccccc12,inactive
9,Cc1nc2c(=O)n(C)c(=O)nc-2n(C)n1,active
10,COc1cccc(C=O)c1OC,inactive
11,C=CC=CCC1=C(C)C(OC(=O)C2C(C=C(C)C)C2(C)C)CC1=O (configuration not stated),inactive
12,CC(C)c1csc(CCN)n1,inactive
13,CCC1C2CC3C4N(C)c5ccccc5C45CC(C2C5O)N3C1O (configuration not stated),inactive
14,NCCc1ccc([N+](=O)[O-])cc1,inactive
15,CC[C@@H]1/C=C/C=C/C[C@H](C)[C@@H](O)[C@](C)(O)C(=O)[C@H](C)[C@@H](O)[C@H](C)C(=O)[C@H](C)[C@@H](O)[C@H](C)/C=C/C(=O)O[C@H]2[C@@H](C)[C@@H](CC1)O[C@@]1(CC[C@@H](C)[C@@H](C[C@H](C)O)O1)[C@@H]2C,inactive
16,CNc1ccc(C(=O)C[C@@H](O)CC[C@@H](C)[C@H]2OC(=O)C[C@@H](O)CC(=O)C[C@@H](O)C[C@@H](O)C[C@@H](O)C[C@@H](O)C[C@@]3(O)C[C@@H](O)[C@H](C(=O)OC)[C@@H](C[C@@H](O[C@@H]4O[C@H](C)[C@@H](O)[C@H](N)[C@@H]4O)\C=C/C=C\C=C/C=C\C=C/C=C\C=C/[C@@H]2C)O3)cc1,inactive
17,CC(=O)OC1CCC2(C)C(CCC3C2CCC2(C)C(C4=CC(=O)OC4)C(OC(C)=O)CC32O)C1 (configuration not stated),active
18,O=C1NCC2(CNC2)O1,inactive
19,O=[N+]([O-])c1c(NCCO)ccc2nonc12,inactive
20,CC1(C)C(=O)C=CC2(C)C1CC(O)C1(C)C2CCC2(C)C(c3ccoc3)OC(=O)C3OC321 (configuration not stated),active
21,OCCN1CC2(CCN(c3nccs3)C2)C1,inactive
22,NCC(=O)Nc1ccc(Br)cc1C(=O)c1ccccc1,inactive
23,S=C=NCc1ccccc1,active
24,Cc1o[nH]c(=O)c1C[C@@H](N)C(=O)O,inactive
25,NCCc1cccc2ccccc12,inactive
